From PubChem BioAssay (NCI)
This is part of a sample that, as a whole, favours compounds with a hit. Of some 83,000 tested, about 20% had one in any assay.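 Assay: single dose, 48 h. Readout: percent growth (0 = no net growth; negative = cell death). Active: <10.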 The source made the active and inactive calls.

Key:
Assay in all cases: NCI-60 one-dose screen, 48 h (100 = growth as untreated, 0 = no growth, -100 = all killed)
[1] = tested on: SR leukemia; details: 10 µM unless noted
[2] = tested on: RPMI-8226 leukemia; details: 10 µM unless noted
[3] = tested on: OVCAR-8 ovarian; details: 10 µM unless noted
[4] = tested on: OVCAR-5 ovarian; details: 10 µM unless noted
[5] = tested on: OVCAR-4 ovarian; details: 10 µM unless noted
[6] = tested on: SK-OV-3 ovarian; details: 10 µM unless noted
[7] = tested on: IGROV1 ovarian; details: 10 µM unless noted
[8] = tested on: OVCAR-3 ovarian; details: 10 µM unless noted
[9] = tested on: HS 578T breast; details: 10 µM
[10] = tested on: NCI/ADR-RES ovarian; details: 10 µM unless noted

Measured: growth

O=C(Cn1ccc2ccccc21)Nc1ccc(-c2nc3ccccc3s2)cc1
inactive: [1] 95.5% | [2] 100% | [3] 105% | [4] 104% | [5] 103% | [6] 102% | [7] 73.8% | [8] 102% | [9] 97.7% | [10] 100%

O=C(NCCO)Nc1ccc(-c2nc(N3CCOCC3)c3cccn3n2)cc1
inactive: [10] 34.5%
active: [1] 8.14% | [2] 7.85% | [3] 5.91% | [4] -11% | [5] -15.5% | [6] -37.1% | [7] -25.9% | [8] 0.347% | [9] -34.5%

COC(=O)[C@H](Cc1ccccc1)NC(=O)[C@@H](OC)[C@@H]1Cc2cc3cc(OC4CC(OC5CC(O)C(O)C(C)O5)C(O)C(C)O4)c(C)c(O)c3c(O)c2C(=O)[C@H]1OC1CC(OC2CC(OC3CC(C)(O)C(O)C(C)O3)C(O)C(C)O2)C(O)C(C)O1 (stereo not given in full)
active: [1] 7.89% | [2] -16.5% | [3] 7.42% | [4] 8.6% | [5] 1.44% | [8] 5.7% | [9] -16.7%
inactive: [6] 17% | [7] 25.5% | [10] 51.6%

CC(CCCC(=O)O)c1ccoc1 (stereo not given)
inactive: [1] 102% | [2] 104% | [3] 109% | [4] 105% | [5] 99.7% | [6] 95.1% | [7] 102% | [8] 105% | [9] 112% | [10] 104%

COc1ccc(-n2c(=O)c3ccccc3n(Cc3ccc(C(=O)NO)cc3)c2=O)cc1
inactive: [2] 12% | [4] 58.4% | [5] 17.1% | [6] 28.3% | [7] 14.4% | [9] 56.9% | [10] 70.2%
active: [1] 7.16% | [3] -0.914% | [8] 8.92%

O=C1OCC2=C1C(c1cccc(F)c1)c1cc3c(cc1N2CCO)OCCO3 (stereo not given)
active: [8] -13.9% | [10] 6.36%
inactive: [1] 12.3% | [2] 22.1% | [3] 24.4% | [4] 30.8% | [5] 45% | [6] 27.1% | [7] 26.3% | [9] 31.4%

c1ccc2c(c1)CCN(NCCN1CCCC1)C2
inactive: [1] 103% | [2] 95.5% | [3] 101% | [4] 94.7% | [5] 106% | [6] 84.6% | [7] 96.3% | [8] 99.9% | [9] 85.6% | [10] 96.1%

CC(N)C(Cc1ccccc1)c1ccc(Cl)cc1 (stereo not given)
inactive: [1] 67.9% | [2] 94.5% | [3] 96.1% | [4] 80.8% | [5] 85.8% | [6] 72.5% | [7] 94.8% | [8] 102% | [9] 86.2% | [10] 95.7%

COc1cc(-c2nc(C(=O)Nc3ccc(C)cc3)nn2-c2ccc(F)c(F)c2)cc(OC)c1OC
inactive: [1] 91.8% | [2] 103% | [3] 103% | [4] 117% | [5] 103% | [6] 89.1% | [7] 86.9% | [8] 107% | [9] 121% | [10] 93.6%

Cc1sc2c(c1C)c(=O)nc1c(-c3nc4ccccc4s3)n[nH]n12
inactive: [1] 88.5% | [2] 87.9% | [3] 97.9% | [4] 110% | [5] 99.6% | [6] 91.4% | [7] 94.2% | [8] 98.2% | [9] 93.3% | [10] 93.7%

COC(=O)CC[C@@H](C)[C@H]1CC[C@H]2C3CC[C@@H]4C[C@@H]5CC[C@]4(C)[C@@]3(O5)[C@H](Br)[C@@H](Br)[C@]12C (stereo not given in full)
inactive: [1] 82.6% | [2] 88.5% | [3] 97.8% | [4] 102% | [5] 85.5% | [6] 80.2% | [7] 103% | [8] 101% | [9] 112% | [10] 103%

O=C1CC(c2ccc3c(c2)OCO3)c2ncn(-c3ccc(Cl)cc3)c2N1 (stereo not given)
inactive: [1] 24.4% | [2] 38.7% | [3] 29.7% | [4] 71.2% | [5] 59.3% | [6] 37.4% | [7] 60.5% | [9] 47.5% | [10] 14%
active: [8] 7.91%
